Rows were chosen to be rich in hits. Some 6.6% of all compounds tested hit in one or more screens of this group.
NR3A LBD binder – modulators (binders) of human NR3A ligand-binding domain; NR3A LBD differential scanning fluorimetry, Tm shift; 0% = protein alone, 100% = glycine-bound protein; Tm shift relative to glycine control, % at 25 µM; 2.5% of 340,000 active; AID 1259313;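 active = melting temperature shift of at least 10% of the positive control shift, at one fixed dose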
Gli-Sufu antag – Gli-Sufu pathway antagonism; Sufu-KO-LIGHT fibroblasts, Gli luciferase reporter luminescence; inhibition, % at 5 µM; 0.74% of 340,000 active;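 active = inhibition above about 55%, limit read from the data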
MPTP block – permeability transition pore inhibition; AID 602449; isolated mouse mitochondria, Ca2+ swelling absorbance, 30 min; 1.4% of 360,000 active; inhibition, % at 10 µM;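 active = inhibition of 50% or more, scaled per plate between neutral and stimulator controls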
Beta cell apopt – blocks beta cell apoptosis | 0.8% of 300,000 active | AID 435005 | protection from apoptosis, % (concentration not given with the values) | INS-1E cytokine-induced death, ATP luminescence, 48 h; percent of positive-control rescue, neutral wells zero;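 active = Every replicate reaches about 75%, or at least half do and their mean reaches it too, limit read from the data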;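 also: higher means more ATP so stronger rescue from cytokine killing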
CSC inhib – blocks cancer stem cells; cancer stem cell-like cells viability, luminescence; inhibition, % at 7.5 µM; 1.1% of 300,000 active; in the data active = inhibition above about 75%; tested in HMLE shEcad cells
Mdm2 MdmX PPI – disrupts the human Mdm2-MdmX interaction | O15151+Q00987 | SaOS-2 split-luciferase Mdm2/MdmX complementation, luminescence | inhibition, % at 8 µM | 3% of 330,000 active | AID 485346;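 active = inhibition of at least 50% at 8 µM in the primary screen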
Target sequence (O15151 whole entry, looked up): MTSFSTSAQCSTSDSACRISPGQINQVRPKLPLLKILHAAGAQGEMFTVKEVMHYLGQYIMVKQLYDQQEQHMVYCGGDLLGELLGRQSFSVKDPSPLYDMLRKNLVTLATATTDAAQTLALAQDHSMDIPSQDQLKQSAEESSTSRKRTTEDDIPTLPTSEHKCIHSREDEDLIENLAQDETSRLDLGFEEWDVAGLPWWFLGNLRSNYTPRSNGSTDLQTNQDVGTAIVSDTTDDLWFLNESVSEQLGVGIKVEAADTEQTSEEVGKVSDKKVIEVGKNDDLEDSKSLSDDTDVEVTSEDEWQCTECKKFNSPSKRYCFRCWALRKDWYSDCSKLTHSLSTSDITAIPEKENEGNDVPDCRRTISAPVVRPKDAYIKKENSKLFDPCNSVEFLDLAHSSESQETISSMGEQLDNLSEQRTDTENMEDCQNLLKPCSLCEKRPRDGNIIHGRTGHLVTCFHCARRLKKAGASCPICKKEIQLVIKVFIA
Target sequence (Q00987 whole entry, looked up): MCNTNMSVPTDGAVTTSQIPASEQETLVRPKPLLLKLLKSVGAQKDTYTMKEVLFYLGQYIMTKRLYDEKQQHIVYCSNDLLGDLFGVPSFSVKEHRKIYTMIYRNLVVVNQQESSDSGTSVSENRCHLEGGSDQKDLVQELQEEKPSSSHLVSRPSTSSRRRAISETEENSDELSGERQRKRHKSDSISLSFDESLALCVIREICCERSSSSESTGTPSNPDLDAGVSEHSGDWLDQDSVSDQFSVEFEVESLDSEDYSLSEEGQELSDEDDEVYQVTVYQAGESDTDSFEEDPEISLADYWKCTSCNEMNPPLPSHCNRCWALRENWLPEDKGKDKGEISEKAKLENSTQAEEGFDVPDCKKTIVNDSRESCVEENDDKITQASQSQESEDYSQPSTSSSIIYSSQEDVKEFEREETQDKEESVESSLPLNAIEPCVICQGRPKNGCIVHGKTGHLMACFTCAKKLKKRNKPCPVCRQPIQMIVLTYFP
Rh123 counter – Rhodamine 123 counter-screen of mitochondrial pore hits | shares compounds with MPTP block | isolated mitochondria, membrane potential, Rhodamine 123 fluorescence | inhibition, % at 10 µM | 78% of 5,000 active | AID 624504; in the data active = inhibition above about 22%
MPTP swell DR – dose response confirmation of mitochondrial permeability transition pore inhibitors | shares compounds with MPTP block | isolated mitochondria swelling, absorbance | IC50, µM | 58% of 780 active; in the data active = IC50 below about 20 µM
MPTP counter DR – active in counter-screen for permeability transition pore inhibitors; shares compounds with MPTP block; isolated mitochondria counterscreen, fluorescence read-out; IC50, µM; 49% of 780 active; in the data active = IC50 below about 80 µM
A number is an active result; i = inactive; nt = no result shown.

SMILES | NR3A LBD binder | Gli-Sufu antag | MPTP block | Beta cell apopt | CSC inhib | Mdm2 MdmX PPI | Rh123 counter | others
CCCC(=O)OC/C(O)=C(\C#N)c1nc2ccccc2[nH]1 | i | i | i | i | i | i | nt
NCCOc1ccccc1OCCN | i | i | i | i | i | i | nt
COc1ccc(NC(=O)c2ccc(COc3ccccc3OC)o2)cc1OC | i | i | i | i | i | i | nt
CC1(C)C[C@H](O)[C@]2(CO)CC[C@]3(C)C(=CCC4[C@@]5(C)CC[C@H](O)C(C)(C)C5CC[C@]43C)[C@@H]2C1 (stereo partly drawn) | i | i | i | i | i | i | nt
COc1ccccc1NC(=S)NNC(=S)Nc1ccc(OC(F)F)cc1 | 32 | i | 97 | i | i | i | 81
CCCc1nc(SCC(=O)N2CCCc3ccccc32)c2c(=O)n(C)c(=O)n(C)c2n1 | i | i | i | i | i | i | nt
CCCn1c(=N)n(CCOc2ccc(OC)cc2)c2ccccc21 | i | i | 54 | i | i | i | i | MPTP swell DR=8.8;MPTP counter DR=23
CCNC(=S)N1CCCC(C(N)=O)C1 (stereo not drawn) | i | i | i | i | i | i | nt
COc1ccc(C)c2sc(N(CCCN(C)C)C(=O)c3ccc4c(c3)OCCO4)nc12 | i | i | i | i | i | i | nt
COc1ccccc1/C=N/NC(=O)c1ccc(Cn2nc([N+](=O)[O-])cc2C)cc1 | i | i | 65 | i | i | i | i | MPTP swell DR=i;MPTP counter DR=i
C[C@H](CO)N1C[C@H](C)[C@@H](CN(C)C(=O)c2ccccc2)OCc2cnnn2CCCC1=O | nt | nt | i | nt | nt | nt | nt
CC(C)c1cccc(C(C)C)c1NC(=S)Nc1cccc(Cl)c1 | i | i | 88 | i | i | i | 90
Cc1onc(-c2ccccc2)c1NC(=O)OC(C)c1cccnc1 (stereo not drawn) | nt | nt | i | nt | nt | nt | nt
O=C(Nc1ccc2ccccc2c1)c1cn(-c2ccccc2)nc1-c1cccs1 | 25 | i | 70 | i | i | i | 70
CCCCN(C=O)c1c(CC)nc2c(OCC(=O)N3CCOCC3)cccn12 | nt | nt | i | nt | nt | nt | nt
O=[N+]([O-])c1cc([N+](=O)[O-])c2cc(-c3cccnc3)[nH]c2c1 | i | i | 52 | i | i | i | 56
O=C(NC1CCCCC1)c1cc2ccccc2cc1O | i | i | 115 | i | i | i | 49
CCCn1c2ccccc2c2cnn(CC(=O)O)c(=O)c21 | i | i | i | i | i | i | nt
CCOC(=O)c1ccc(NC(=S)NCc2ccccc2)cc1 | i | i | 89 | i | i | i | 87
CCc1ccc(NC(=O)C2CCN(S(=O)(=O)c3ccc4c(c3)NC(=O)C(C)S4)CC2)cc1 (stereo not drawn) | i | i | 98 | i | i | i | 97
CCN(CC)S(=O)(=O)c1cc(C)ccc1NC(=S)Nc1cccnc1 | i | i | 52.6 | 81.8 | i | i | 88.3
CCc1cccc(C)c1NC(=O)CSc1nnc(-c2cc3cc(Br)ccc3o2)n1CC | i | i | 92 | i | i | i | 84
CCOC(=O)Nc1cccc(OCC(=O)Nc2ccc3c(c2)CCC3)c1 | i | i | i | i | i | i | nt
Cc1ccc(C2C(/C=C3/SC(=S)NC3=O)=C(c3cccs3)Oc3ccccc32)cc1 (stereo not drawn) | i | i | 99 | i | 108 | i | 48
Oc1c(Br)cc(Br)cc1CNc1nccs1 | i | i | i | i | i | i | nt
SMILES | NR3A LBD binder | Gli-Sufu antag | MPTP block | Beta cell apopt | CSC inhib | Mdm2 MdmX PPI | Rh123 counter | others
O=C1c2ccc(Br)cc2C(=O)N1c1ccc(Cc2ccncc2)cc1 | i | i | 102 | nt | nt | nt | 92
CC(=O)c1ccc(N2CCN(c3ccccc3O)CC2)c([N+](=O)[O-])c1 | i | i | 85 | i | i | i | 81
O=c1oc2c(-c3ccc([N+](=O)[O-])cc3)cc(O)cc2s1 | i | i | 78 | i | i | i | 55
Cc1ccc(N/N=C(\C#N)C(N)=S)c(C)c1 | i | i | 90 | i | i | nt | 83
Cc1c(C(=O)N2CCCCC2)oc2ccc(S(=O)(=O)N3CC(C)CC(C)C3)cc12 (stereo not drawn) | i | i | 83 | i | i | i | 44
Cn1c2ccccc2c(=O)c2c(=O)n(C3CCCCCC3)c(C3CCCCC3)nc21 | i | i | 88 | nt | nt | nt | i
CCNC(=S)Nc1ccc(Cl)c([N+](=O)[O-])c1 | i | i | 96 | i | i | i | 90
CCCCC[C@H]1CN(Cc2ccccc2)C(=O)[C@@H]1CC(=O)NCc1ccc(OC)cc1 | i | nt | i | i | i | i | nt
COc1ccc(CN2C(=NC(=O)C3CC3)SC3CS(=O)(=O)CC32)cc1 (stereo not drawn) | i | i | i | i | i | i | nt
O=C(NCCCN1CCC(Cc2ccccc2)CC1)C1CCN(S(=O)(=O)N2CCOCC2)CC1 | i | i | 88 | nt | nt | nt | i | MPTP swell DR=i;MPTP counter DR=61
COc1cc(C2C(C#N)=C(N)N(Nc3ccccc3)C3=C2C(=O)CC(C)(C)C3)ccc1OCc1ccccc1 (stereo not drawn) | i | i | i | i | i | i | nt
Cc1ccc(C(=O)/C=C/N(C)C)o1 | i | i | i | nt | i | i | nt
C/C(=N\NC(=O)c1cc(Cl)ccc1O)c1ccc(Br)s1 | i | i | 94 | i | 103 | i | i | MPTP swell DR=4.7;MPTP counter DR=<2.5
Cc1ccc(CN(CC(=O)NCCc2ccccc2)C(=O)c2csnn2)cc1 | i | i | i | i | i | i | nt
Cc1ccc(NC(=O)COC(=O)C2(c3ccc(Cl)cc3)CCCC2)cc1 | i | i | 78 | i | i | i | 82
Cc1ccc(NC(=O)Nc2ccccc2)cc1[N+](=O)[O-] | 13 | i | 77 | i | i | i | 101
CCCCn1c(N)c(N(CCOC)C(=O)CN(C)CC(=O)Nc2ccc(Cl)c(Cl)c2)c(=O)[nH]c1=O | i | i | i | i | i | i | nt
COCc1ccc(-c2c(-c3cc(OC)cc(OC)c3)oc(=O)c3cc(OC)c(OC)cc23)cc1 | i | i | i | i | i | i | nt
COC(=O)c1ccc(-n2ccnc2)cc1 | i | i | i | i | i | i | nt
Cc1nc(SCc2nc3ccc(C(F)(F)F)cc3[nH]2)c2oc3ccccc3c2n1 | i | i | 50 | i | 104 | i | 89
CCn1ccnc1CN(C)Cc1cn(-c2ccc(C)cc2)nc1-c1cccc(C)c1 | 24 | i | 51 | i | i | i | i | MPTP swell DR=i;MPTP counter DR=46
CCn1c2c(c(=N)c3c1CCC3)CCCC2 | i | i | i | i | i | i | nt
CCN(CC)c1ccc2c(-c3ccc(S(=O)(=O)O)cc3S(=O)(=O)[O-])c3ccc(=[N+](CC)CC)cc-3oc2c1 | i | i | 64 | i | i | i | i
Cc1ccc(NC(=O)C2CCN(S(=O)(=O)c3ccc4c(c3)NC(=O)C(C)S4)CC2)cc1C (stereo not drawn) | i | i | 98 | i | i | i | 89
O=C(NCCOc1ccccc1)C(=O)c1c[nH]c2ccccc12 | i | i | i | i | i | i | nt
S=c1[nH]c2ccc(Cc3ccc4[nH]c(=S)[nH]c4c3)cc2[nH]1 | i | i | i | i | i | i | nt

Screens from PubChem.
